Source: PubChem BioAssay
A selection: hits, their analogues and other compounds. The true share with any hit is near 5.7%.
KB-3-1 tox: KB-3-1 parental cell cytotoxicity; Potency, µM (titrated, usually from 46.1 µM), most hits filed as cytotoxic; AID 1347075; KB-3-1 viability, CellTiter-Glo ATP luminescence, 72 h; 400,000 tested, 1.4% active; note: nearly all actives have a fitted effect of over 60% in size
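Multi-concentration cytotoxicity screen in KB-3-1 cells grown in DMEM lacking phenol red with 10% FBS. After 72 h at 37 °C with compound, ATP-dependent luminescence was recorded.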
KB-V1 cytotox: kills drug-selected multidrug resistant KB-V1 cells; 400,000 tested, 3.4% active; AID 1347076; Potency, µM (top dose mostly 46.1 µM), most hits filed as cytotoxic; KB-V1 MDR cells viability, CellTiter-Glo, 72 h; note: nearly all actives have a fitted effect of over 60% in size
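KB-V1, DMEM (no phenol red) + 10% FBS; cpd pin-transferred, titration series; 72 h, 37 degrees C; CellTiter-Glo, luminescence. Data normalized, curve-fit.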
HT1080 IDH1KD tx: HT-1080 IDH1 knockdown cell toxicity (counter line). HT-1080 IDH1 knockdown viability, ATP luminescence, 48 h. Potency, µM (top dose mostly 46.1 µM), for the others: top-dose activity, negative = toxicity, actives largely listed as cytotoxic. 360,000 tested, 2% active. AID 686971;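 note: 0% = DMSO wells and -100% = cell-free medium wells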
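Knockdown cells (IDH1KD HT-1080) received compounds 2 h after plating at 750 cells/well and were kept 48 h at 37 °C in 5% FBS RPMI. A CellTiter-Glo luminescence read gave % activity for curve fitting.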
HT1080-NT tox: kills 2HG-producing HT-1080-NT fibrosarcoma cells; Potency, µM (highest dose often 46.1 µM), without a hit: top-dose activity, negative = less viability, hits mostly cytotoxic; HT-1080-NT fibrosarcoma viability, CellTiter-Glo ATP luminescence, 48 h; 360,000 tested, 1.6% active;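 note: NT is the 2HG producing partner of a matched IDH1 knockdown line; 0% = DMSO-treated cells and -100% = media-only wells without cells; nearly all actives have a fitted effect of over 55% in size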
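A 48-hour cytotoxicity screen used HT-1080-NT cells plated 2 hours before compound delivery. ATP-based CellTiter-Glo luminescence measured viability, normalized to DMSO and no-cell controls.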
Starred values were filed as active, the others as inactive; i = inactive; ? = inconclusive; · = not tested or not shown; ! = repeats disagree; [ ] = dose if it differs, or a comment. Calls come from the whole dose curve; as a rule, active = well fitted curve in the direction sought with a large enough effect; inconclusive = small, poorly fitted or top-dose-only effect, or another doubt; inactive = no such curve, though single readings can be large; an effect the other way counts as inactive or inconclusive. Unless noted, % is set by controls: 0 for no effect and ±100 for the full control effect; potency is the fitted concentration of half-maximal effect.

SMILES | KB-3-1 tox | KB-V1 cytotox | HT1080 IDH1KD tx | HT1080-NT tox
CC(C)OCCCN(C)C1CCN(S(=O)(=O)c2ccc(-c3cc(C(F)(F)F)no3)s2)CC1 | 16.4µM* | 9.2µM* | -0.8% | -11.7%
O=C1CN(C(=O)c2cccc(Br)c2)C(c2ccccc2)c2cc(Cl)ccc2N1 (stereo not drawn) | i | ? | · | ·
O=S1(=O)CCO[C@H]2CCCC[C@@H]2N1Cc1cccc(F)c1 | i | ? | · | ·
COc1cccc(NC(=O)CN2C(=O)c3cccc4cccc2c34)c1 | i | ? | · | ·
COc1cc(C(=O)NCc2cc(C)nc3ccccc23)cc(OC)c1OC | i | i | 1.8% | -5.9%
O=[N+]([O-])c1ccc(C(O)CN=Cc2ccc(O)cc2O)cc1 (stereo not drawn) | i | i | 8.2µM* | 11.6µM*
Cc1oc(-c2cccc(Cl)c2)nc1CS(=O)(=O)CC(=O)NC(C)CCc1ccccc1 (stereo not drawn) | i | i | · | ·
CCN(CC)C(=O)c1sc2c(c1C)c(=O)n(CCc1ccccc1)c(=O)n2Cc1ccc(C)cc1 | ? | i | · | ·
CCOc1ccc2nc(NC(=O)c3cccc(-c4cc5ccccc5oc4=O)c3)sc2c1 | i | ? | 16.4µM* | 13µM*
N#CC1=C2SCC(O)(c3ccccc3)N2C(=O)CC1c1ccccc1 (stereo not drawn) | 1.3µM* | 1.84µM* | ? | 1.3µM*
Cc1nc(CN(C)C(=O)c2cc(COc3ccc4ncccc4c3)on2)cs1 | ? | ? | ? | 4.11µM*
CCSc1nnc(C)c2ccccc12 | i | ? | 7.1% | 7.7%
CO/N=C(/CNC(=O)c1ccccc1Cl)c1ccc(Cl)cc1 | i | 23.1µM* | -13.7% | 0.0%
OCC1(Cc2ccccc2)CCN(Cc2cnn(-c3ccccc3F)c2)CC1 | i | ? | -2.0% | -3.7%
NCCCN(Cc1ccc(Cl)cc1)c1ccc(Br)cn1 | · | · | 11.2µM* | ?
COc1cc(OC)c(/C=C/c2cc3c4ccccc4ccc3[n+](C)c2)c(OC)c1 | 8.2µM* | i | · | ·
O=C(Nc1ccc(F)cc1)N[C@H]1CC[C@H](CCNS(=O)(=O)c2cccc(Cl)c2)O[C@@H]1CO | i | i | -0.4% | -3.2%
CCOc1ccc(NC(=O)N(C2CCCC2)C2CCN(C(C)=O)CC2)cc1 | i | i | 1.5% | -4.9%
Cc1ccc(C(=O)Nc2ncc3c(Cl)cccc3n2)cc1 | ? | 18.4µM* | 13µM* | 14.6µM*
CN(C)c1nc(N/N=C/c2ccccc2O)nc(Nc2ccc(F)cc2)n1 | ? | ? | 13µM* | ?
O=C(NCc1ccccc1)c1cc2nc(C3CC3)cc(C(F)(F)F)n2n1 | i | 23.1µM* | 1.3% | 22.4%
O=C(N/N=C/c1ccco1)c1ccc(N2CCCC2=O)cc1 | i | i | 5.9% | 14.4%
O=C1c2ccccc2C(=O)N1CC(=O)N1c2ccccc2Sc2ccc(C(F)(F)F)cc21 | i | 18.4µM* | -1.7% | 1.7%
COc1ccc(CCNC(=O)c2c(C)nn(-c3ccc(F)cc3)c2-n2cccc2)cc1OC | 5.8µM* | 5.17µM* | · | ·
CCOC(=O)c1cnc2ccc(OCC)cc2c1NCc1ccccc1OC | ? | 7.31µM* | ? | 20.6µM*
SMILES | KB-3-1 tox | KB-V1 cytotox | HT1080 IDH1KD tx | HT1080-NT tox
Cc1ccc(-c2nc3ccccc3[nH]2)cc1NC(=O)c1ccc2c(c1)OCO2 | i | i | -12.2% | -7.1%
O=C(CSc1nnc(Cn2nnc3ccccc32)o1)N(Cc1ccc(Cl)cc1)c1ccccc1 | 13µM* | i | 3.26µM* | -5.0%
COCC(=O)N1CCC(Oc2ccc(C(=O)NCCCC3CCCC3)cc2)CC1 | ? | 9.2µM* | -14.1% | -17.1%
CC(=O)Nc1ccc(-c2nnc(SCc3ccccc3)n2C)cc1 | ? | i | · | ·
CC[N+]1(CC(=O)c2ccc(I)cc2)CCCCC1 | i | i | · | ·
CNC(=O)C1CCC(Cn2c(=O)[nH]c3ccsc3c2=O)CC1 (stereo not drawn) | i | i | · | ·
CCn1c(SCC(=O)Nc2ccc(OC)c(OC)c2)nnc1-c1cnccn1 | i | i | 4.4% | 16.3%
COc1ccccc1CCn1cnc(-c2ccc(Br)cc2)c1C(C)C | ? | ? | 23.1µM* | 23.1µM*
CCc1nn(CCCC(=O)N2CCN(c3cc(Cl)ccc3C)CC2)c(=O)c2cc3occc3n12 | i | i | · | ·
CC(C)NC(=O)CN1C(=O)c2cccnc2Sc2ccccc21 | i | i | · | ·
CN(C)CCN(Cc1ccccc1)c1ccnc(N(C)C)c1C#N | i | i | 7.9% | 2.1%
COc1ccc(NC(=S)Nc2cc(-c3ccccc3)[nH]n2)cc1Cl | i | i | ? | 12.6µM*
CCCc1cc(C(=O)Cc2ccc(C(=O)OCC)o2)c(O)cc1O | i | i | -27.1% | -15.2%
COc1ccccc1CCNC(=O)C(=O)NCC(c1cccs1)S(=O)(=O)c1ccc(C)cc1 (stereo not drawn) | i | i | · | ·
COc1cccc(OCCSc2nc3ccccc3n2CC(=O)N2CCOCC2)c1 | i | i | · | ·
C=CCn1c(SCc2nc3ccccc3[nH]2)nnc1-c1cccc(OC)c1 | i | 3.66µM* | -6.9% | -16.9%
CCOc1ccc(C(=O)C(CCC(CN(C)C)C(=O)c2ccc(OCC)cc2)CN(C)C)cc1 (stereo not drawn) | ? | i | 5.8µM* | 5.17µM*
